Experimental data reported in the supplement of paper PMC10849652.
The full data set covers some 8,800 targets. This sample favours those with a hit. About 0.5% of all pairs of compound and target were hits.

What was measured:
Assay in all cases: log2 fold change, soluble protein after heating vs DMSO (PISA); higher = thermal stabilisation; K562 lysate, 10 uM; active = over 0.2 and 3.5 SD of the protein, either way, in both replicates (recomputed)
[1] = compound: CCCS(=O)(=O)Nc1ccc(F)c(C(=O)c2c[nH]c3ncc(-c4ccc(Cl)cc4)cc23)c1F [vemurafenib]
Outline: (§1)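 To prepare the extract, K562 pellets were dounce-homogenised in PBS pH 7.4 with 1 mM MgCl2, giving crude material at 1 mg/mL protein. This was treated with 10 μM compound for 30 min, then heated in aliquots for 3 min over 48°C-58°C before pooling and addition of NP-40 to 0.5% at 4°C. Centrifugation at 21,000xg for 90 min left soluble protein in the supernatant, which TMTpro 16plex LC-MS/MS quantified with equalised channel sums. Results are log-two fold changes in thermal stability compared with solvent controls, from duplicates.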

[2] = compound: CCCS(=O)(=O)Nc1ccc(F)c(C(=O)c2c[nH]c3ncc(Cl)cc23)c1F
Outline: as §1

[3] = compound: CCN(CCCOc1ccc2c(Nc3cc(CC(=O)Nc4cccc(F)c4)[nH]n3)ncnc2c1)CCOP(=O)(O)O [barasertib]
Outline: as §1

[4] = compound: CC[C@@H]1C(=O)N(C)c2cnc(Nc3ccc(C(=O)NC4CCN(C)CC4)cc3OC)nc2N1C1CCCC1
Outline: as §1

[5] = compound: CC[C@@H]1C(=O)N(C)c2cnc(Nc3ccc(C(=O)N[C@H]4CC[C@H](N5CCN(CC6CC6)CC5)CC4)cc3OC)nc2N1C(C)C [volasertib]
Outline: as §1

[6] = compound: CCn1c(C(=O)N(C2CC2)C2CC2)cc2c3c(ncn3C)c(Nc3cc(C)n(C)n3)nc21
Outline: as §1

[7] = compound: CCn1cc(-c2ccnc3[nH]c(-c4cccc(CN(C)C)c4)cc23)c(-c2ccc(NC(=O)N(C)C)cc2)n1
Outline: as §1

[8] = compound: CN1CCC(CNc2ccc3ncc(-c4cccc(OC(F)(F)F)c4)n3n2)CC1
Outline: as §1

[9] = compound: CN1CCN(CCOc2cc(OC3CCOCC3)c3c(Nc4c(Cl)ccc5c4OCO5)ncnc3c2)CC1 [saracatinib]
Outline: as §1

[10] = compound: CN1CCN(c2nc(C3=C(c4c[nH]c5ccccc45)C(=O)NC3=O)c3ccccc3n2)CC1 [sotrastaurin]
Outline: as §1

[11] = compound: CN1CC[C@H](c2c(O)cc(O)c3c(=O)cc(-c4ccccc4Cl)oc23)[C@H](O)C1 [alvocidib]
Outline: as §1

[12] = compound: CN1CCc2c(c3ccccc3n2Cc2ccc(C(=O)NO)cc2)C1 [Tubastatin A]
Outline: as §1

[13] = compound: CNC(=O)C1=CC=CC=C1NC2=NC(=NC=C2Cl)NC3=C(C=C(C=C3)N4CCOCC4)OC
Outline: as §1

[14] = compound: CNC(=O)c1ccc(Nc2ncc(C(F)(F)F)c(NCc3nccnc3N(C)S(C)(=O)=O)n2)cc1 [defactinib]
Outline: as §1

[15] = compound: CNc1nc(-c2ccc3c(N)n[nH]c3c2)cc(N2C[C@@H](C(=O)NC3CCCCC3)CC[C@H]2C)n1
Outline: as §1

[16] = compound: COC(=O)N[C@@H](C)CNc1nccc(-c2cn(C(C)C)nc2-c2cc(Cl)cc(NS(C)(=O)=O)c2F)n1 [encorafenib]
Outline: as §1

[17] = compound: COC(=O)[C@H](CCSC)NC(=O)C1=C(C=C(C=C1)NC[C@H](CS)N)C2=CC=CC=C2
Outline: as §1

[18] = compound: COc1cc(Nc2ncc3c(n2)-c2ccc(Cl)cc2C(c2c(F)cccc2OC)=NC3)ccc1C(=O)O [alisertib]
Outline: as §1

[19] = compound: COc1cc2nc(-c3cc(F)ccc3O)nc(N[C@@H]3CNC[C@H]3C(C)(C)O)c2cc1OC
Outline: as §1

[20] = compound: COc1cc2ncnc(Nc3ccc(F)c(Cl)c3)c2cc1OCCCN1CCOCC1 [gefitinib]
Outline: as §1

Measured: log2 fold change

LRCH3 (UniProt Q96II8)
inactive: [1] -0.009 | [2] -0.01 | [3] 0.03 | [4] -0.051 | [5] -0.058 | [6] -0.022 | [7] 0.022 | [8] -0.031 | [9] 0.004 | [10] -0.047 | [11] 0 | [12] -0.238 | [13] -0.003 | [14] -0.002 | [15] 0.069 | [16] 0.021 | [17] 0.045 | [18] 0.021 | [19] -0.012 | [20] -0.075

MAD2L1BP isoform 3 (UniProt Q15013)
inactive: [1] 0.003 | [2] 0.009 | [3] 0.054 | [4] -0.076 | [5] -0.042 | [6] 0.022 | [7] 0 | [8] 0.03 | [9] 0.021 | [10] 0.01 | [11] 0.047 | [12] -0.135 | [13] 0.088 | [14] 0.068 | [15] -0.012 | [16] 0.138 | [17] 0.234 | [18] 0.052 | [19] -0.009 | [20] -0.054

MPP1 (UniProt Q00013)
Chain of UniProt Q00013 (Q00013 whole entry, looked up): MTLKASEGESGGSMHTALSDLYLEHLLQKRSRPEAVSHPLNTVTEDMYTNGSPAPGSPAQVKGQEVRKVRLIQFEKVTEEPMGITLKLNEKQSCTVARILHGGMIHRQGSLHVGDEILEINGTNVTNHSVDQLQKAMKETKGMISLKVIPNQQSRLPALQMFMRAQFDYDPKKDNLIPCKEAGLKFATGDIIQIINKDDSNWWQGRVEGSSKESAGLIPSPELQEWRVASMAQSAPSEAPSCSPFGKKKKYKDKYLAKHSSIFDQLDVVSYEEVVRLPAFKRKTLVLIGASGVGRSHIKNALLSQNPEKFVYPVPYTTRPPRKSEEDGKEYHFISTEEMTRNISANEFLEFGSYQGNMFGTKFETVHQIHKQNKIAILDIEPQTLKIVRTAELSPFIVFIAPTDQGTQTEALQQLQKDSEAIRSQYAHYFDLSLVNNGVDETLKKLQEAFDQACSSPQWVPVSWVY
inactive: [1] 0.014 | [2] -0.005 | [3] -0.014 | [4] 0.001 | [5] -0.029 | [6] -0.011 | [7] -0.008 | [8] -0.034 | [9] -0.001 | [10] -0.007 | [11] -0.01 | [12] -0.01 | [13] -0.007 | [14] -0.002 | [15] 0.01 | [16] -0.015 | [17] 0.011 | [18] -0.008 | [19] -0.007 | [20] 0

MOSPD2 (UniProt Q8NHP6)
Chain of UniProt Q8NHP6 (Q8NHP6 whole entry, looked up): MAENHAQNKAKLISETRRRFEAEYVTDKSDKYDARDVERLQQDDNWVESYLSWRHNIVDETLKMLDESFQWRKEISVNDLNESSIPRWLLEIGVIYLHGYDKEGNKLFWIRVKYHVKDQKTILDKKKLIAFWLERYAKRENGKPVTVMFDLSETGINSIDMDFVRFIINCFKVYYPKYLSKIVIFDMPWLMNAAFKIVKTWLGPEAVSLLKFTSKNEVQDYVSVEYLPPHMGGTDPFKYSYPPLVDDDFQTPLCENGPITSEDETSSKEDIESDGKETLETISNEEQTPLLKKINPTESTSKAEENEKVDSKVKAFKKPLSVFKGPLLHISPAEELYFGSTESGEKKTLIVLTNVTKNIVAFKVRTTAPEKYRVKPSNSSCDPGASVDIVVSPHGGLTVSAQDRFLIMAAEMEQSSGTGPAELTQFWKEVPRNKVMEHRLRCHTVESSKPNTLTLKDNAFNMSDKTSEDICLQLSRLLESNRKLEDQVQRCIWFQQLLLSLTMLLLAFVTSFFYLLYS
inactive: [1] 0.003 | [2] 0.008 | [3] -0.007 | [4] 0.158 | [5] -0.014 | [6] 0.039 | [7] -0.054 | [8] 0.004 | [9] 0.043 | [10] 0.076 | [11] -0.028 | [12] -0.034 | [13] -0.03 | [14] 0.11 | [15] -0.015 | [16] 0.053 | [17] -0.026 | [18] 0.125 | [19] -0.027 | [20] -0.039

LAP3 (UniProt P28838)
inactive: [1] 0.107 | [2] 0.024 | [3] -0.002 | [4] 0.195 | [5] 0.054 | [6] -0.095 | [9] 0.082 | [10] 0.042 | [11] -0.249 | [12] 0.082 | [13] 0.069 | [14] -0.063 | [15] 0.191 | [16] 0.006 | [17] 0.004 | [18] -0.02 | [19] 0.038 | [20] -0.004
active: [7] -0.495 | [8] 0.36

MED10 (UniProt Q9BTT4)
Chain of UniProt Q9BTT4 (Q9BTT4 whole entry, looked up): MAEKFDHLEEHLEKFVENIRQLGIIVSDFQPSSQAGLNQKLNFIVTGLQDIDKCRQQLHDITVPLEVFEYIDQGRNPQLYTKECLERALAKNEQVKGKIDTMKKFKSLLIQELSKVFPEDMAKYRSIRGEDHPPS
inactive: [1] 0.037 | [2] 0 | [3] 0.08 | [4] 0.133 | [5] 0.066 | [6] -0.009 | [7] 0.107 | [8] -0.059 | [9] 0.077 | [10] -0.015 | [11] 0.038 | [12] 0.041 | [13] 0.042 | [14] 0.068 | [15] 0.045 | [16] 0.11 | [17] -0.185 | [18] 0.082 | [19] -0.03 | [20] -0.045

METTL2A (UniProt Q96IZ6)
inactive: [1] 0.073 | [2] 0.058 | [3] 0.023 | [4] -0.046 | [5] -0.015 | [6] -0.011 | [7] 0.06 | [8] -0.113 | [9] -0.004 | [10] 0.011 | [11] 0.023 | [12] -0.079 | [13] 0.058 | [14] 0.019 | [15] -0.028 | [16] -0.007 | [17] 0.055 | [18] -0.057 | [19] 0.029 | [20] 0.04

KMT2A isoform 3 (UniProt Q03164)
Chain of UniProt Q03164 (Q03164 whole entry, looked up): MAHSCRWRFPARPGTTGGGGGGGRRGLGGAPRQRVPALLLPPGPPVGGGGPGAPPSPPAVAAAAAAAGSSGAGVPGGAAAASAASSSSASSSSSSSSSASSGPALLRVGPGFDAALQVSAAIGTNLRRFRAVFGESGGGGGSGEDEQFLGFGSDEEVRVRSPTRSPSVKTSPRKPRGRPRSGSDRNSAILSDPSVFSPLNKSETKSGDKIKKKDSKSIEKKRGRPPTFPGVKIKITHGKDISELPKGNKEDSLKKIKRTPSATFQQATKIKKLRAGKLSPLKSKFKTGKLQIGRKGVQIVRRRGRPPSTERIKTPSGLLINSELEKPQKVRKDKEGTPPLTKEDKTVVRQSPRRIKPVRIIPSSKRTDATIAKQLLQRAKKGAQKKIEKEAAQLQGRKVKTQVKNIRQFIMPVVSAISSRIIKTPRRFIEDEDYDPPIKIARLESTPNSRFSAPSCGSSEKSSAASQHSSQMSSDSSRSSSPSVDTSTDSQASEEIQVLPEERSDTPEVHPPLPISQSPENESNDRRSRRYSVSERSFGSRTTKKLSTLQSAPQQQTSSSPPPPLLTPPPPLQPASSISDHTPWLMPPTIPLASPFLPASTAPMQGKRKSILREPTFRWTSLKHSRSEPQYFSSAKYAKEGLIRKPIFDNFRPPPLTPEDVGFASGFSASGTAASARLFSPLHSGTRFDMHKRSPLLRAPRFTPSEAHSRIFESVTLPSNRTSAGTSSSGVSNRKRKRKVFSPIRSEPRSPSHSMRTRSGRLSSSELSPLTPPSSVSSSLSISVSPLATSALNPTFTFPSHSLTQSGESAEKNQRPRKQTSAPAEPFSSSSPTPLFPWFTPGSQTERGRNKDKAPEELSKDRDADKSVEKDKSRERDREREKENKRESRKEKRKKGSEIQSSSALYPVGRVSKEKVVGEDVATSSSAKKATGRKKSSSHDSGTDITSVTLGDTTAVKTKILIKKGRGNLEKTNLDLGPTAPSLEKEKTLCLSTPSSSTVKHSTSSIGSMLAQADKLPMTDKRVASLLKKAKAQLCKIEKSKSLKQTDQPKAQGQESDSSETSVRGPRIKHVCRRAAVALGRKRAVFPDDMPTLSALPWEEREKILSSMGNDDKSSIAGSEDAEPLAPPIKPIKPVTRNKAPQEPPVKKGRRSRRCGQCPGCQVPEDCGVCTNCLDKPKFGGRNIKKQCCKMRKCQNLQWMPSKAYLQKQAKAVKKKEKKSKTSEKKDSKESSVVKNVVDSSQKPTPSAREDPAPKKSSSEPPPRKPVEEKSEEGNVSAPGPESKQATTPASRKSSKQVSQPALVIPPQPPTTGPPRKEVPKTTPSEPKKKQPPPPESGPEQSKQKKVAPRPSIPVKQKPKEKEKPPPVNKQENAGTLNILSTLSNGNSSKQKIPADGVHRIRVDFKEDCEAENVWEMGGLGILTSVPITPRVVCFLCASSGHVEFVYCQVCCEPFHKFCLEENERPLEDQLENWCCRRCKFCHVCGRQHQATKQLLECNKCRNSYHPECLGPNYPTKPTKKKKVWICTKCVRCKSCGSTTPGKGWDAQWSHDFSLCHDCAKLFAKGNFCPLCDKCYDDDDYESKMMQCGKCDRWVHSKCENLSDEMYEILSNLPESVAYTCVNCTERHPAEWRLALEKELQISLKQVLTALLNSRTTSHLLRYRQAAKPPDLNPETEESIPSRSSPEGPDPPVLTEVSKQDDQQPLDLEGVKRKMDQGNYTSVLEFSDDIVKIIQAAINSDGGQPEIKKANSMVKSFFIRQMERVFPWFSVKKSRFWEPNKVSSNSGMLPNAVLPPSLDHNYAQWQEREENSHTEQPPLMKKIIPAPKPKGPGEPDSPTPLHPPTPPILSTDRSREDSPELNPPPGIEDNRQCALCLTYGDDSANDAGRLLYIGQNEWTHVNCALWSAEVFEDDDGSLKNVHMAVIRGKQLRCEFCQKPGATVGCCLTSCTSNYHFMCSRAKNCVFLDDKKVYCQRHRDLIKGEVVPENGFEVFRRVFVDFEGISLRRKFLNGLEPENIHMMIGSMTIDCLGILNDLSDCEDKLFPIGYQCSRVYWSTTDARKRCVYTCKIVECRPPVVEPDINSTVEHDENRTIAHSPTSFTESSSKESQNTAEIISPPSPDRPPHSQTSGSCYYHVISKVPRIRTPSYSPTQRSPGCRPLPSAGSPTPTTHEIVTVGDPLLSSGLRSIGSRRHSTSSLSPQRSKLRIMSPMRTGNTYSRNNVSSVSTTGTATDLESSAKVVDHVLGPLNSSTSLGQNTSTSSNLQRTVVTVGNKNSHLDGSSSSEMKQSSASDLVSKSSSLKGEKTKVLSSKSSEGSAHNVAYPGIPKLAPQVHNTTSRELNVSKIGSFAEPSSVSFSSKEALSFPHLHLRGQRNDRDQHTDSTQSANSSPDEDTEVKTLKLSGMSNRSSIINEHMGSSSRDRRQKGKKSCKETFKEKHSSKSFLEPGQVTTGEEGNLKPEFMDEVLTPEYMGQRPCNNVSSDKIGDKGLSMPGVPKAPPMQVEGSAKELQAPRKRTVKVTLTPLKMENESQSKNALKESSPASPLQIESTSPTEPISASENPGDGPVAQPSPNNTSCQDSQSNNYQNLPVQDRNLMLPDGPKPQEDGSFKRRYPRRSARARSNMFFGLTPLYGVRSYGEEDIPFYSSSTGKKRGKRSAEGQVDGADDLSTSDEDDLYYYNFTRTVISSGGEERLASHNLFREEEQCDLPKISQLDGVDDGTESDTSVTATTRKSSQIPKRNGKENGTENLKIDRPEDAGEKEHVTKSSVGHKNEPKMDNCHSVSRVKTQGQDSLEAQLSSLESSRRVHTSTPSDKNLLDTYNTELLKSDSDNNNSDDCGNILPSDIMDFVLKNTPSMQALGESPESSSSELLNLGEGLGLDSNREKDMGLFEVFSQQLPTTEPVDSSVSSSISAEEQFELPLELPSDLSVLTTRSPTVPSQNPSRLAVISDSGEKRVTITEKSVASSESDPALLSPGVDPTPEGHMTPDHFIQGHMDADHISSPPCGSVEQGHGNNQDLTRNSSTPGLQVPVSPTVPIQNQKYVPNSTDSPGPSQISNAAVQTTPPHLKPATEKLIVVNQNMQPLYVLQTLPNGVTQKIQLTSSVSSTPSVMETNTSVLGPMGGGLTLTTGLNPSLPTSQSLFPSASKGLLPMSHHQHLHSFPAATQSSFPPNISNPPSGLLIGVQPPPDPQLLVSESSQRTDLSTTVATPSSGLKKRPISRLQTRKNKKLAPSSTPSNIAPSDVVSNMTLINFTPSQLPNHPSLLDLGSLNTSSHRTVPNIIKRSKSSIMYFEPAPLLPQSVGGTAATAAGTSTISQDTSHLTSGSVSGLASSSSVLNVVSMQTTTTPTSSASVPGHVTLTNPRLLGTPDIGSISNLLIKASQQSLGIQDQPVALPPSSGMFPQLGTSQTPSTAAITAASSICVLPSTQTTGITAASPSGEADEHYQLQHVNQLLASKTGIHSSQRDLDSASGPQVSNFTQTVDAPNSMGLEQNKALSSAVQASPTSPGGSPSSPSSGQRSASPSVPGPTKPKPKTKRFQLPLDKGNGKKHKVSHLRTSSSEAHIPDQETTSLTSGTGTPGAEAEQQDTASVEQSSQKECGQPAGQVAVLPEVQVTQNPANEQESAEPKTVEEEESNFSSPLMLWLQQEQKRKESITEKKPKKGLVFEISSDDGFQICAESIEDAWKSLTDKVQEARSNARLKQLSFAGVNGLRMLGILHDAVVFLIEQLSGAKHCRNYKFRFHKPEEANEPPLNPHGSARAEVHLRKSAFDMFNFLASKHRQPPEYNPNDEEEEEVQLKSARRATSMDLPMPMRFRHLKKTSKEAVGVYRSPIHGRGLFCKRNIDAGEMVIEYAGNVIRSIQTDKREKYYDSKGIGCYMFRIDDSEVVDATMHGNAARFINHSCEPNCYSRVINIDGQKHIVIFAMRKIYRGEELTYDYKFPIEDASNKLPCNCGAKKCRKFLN
inactive: [1] 0.044 | [2] -0.033 | [3] 0.042 | [4] -0.035 | [5] -0.054 | [6] -0.058 | [7] -0.093 | [8] -0.01 | [9] -0.069 | [10] 0.034 | [11] -0.073 | [12] 0.011 | [13] -0.07 | [14] -0.054 | [15] -0.069 | [16] -0.118 | [17] -0.037 | [18] -0.371 | [19] 0.061 | [20] -0.172
